Compounds with a hit are over-represented: about 3.1% of the library has one in this group of screens.
TRb-SRC2 inh = qHTS for Inhibitors of the Interaction of Thyroid Hormone Receptor and Steroid Receptor Coregulator 2. AID 1469, 2008. Potency, µM (doses to about 106 µM), without a hit: at the top dose activity change, negative = inhibition, most hits filed as inhibitors. TRbeta-SRC2 peptide binding, fluorescence polarization; receptor liganded with 1 µM T3. 0.065% of 280,000 active;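 note: plate controls were bound peptide for no effect and peptide without receptor for full effect; nearly all actives have a fitted effect of over 50% in size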
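Each compound concentration gave % activity, normalized to unbound and bound Texas Red SRC2 controls, from polarization read after 5 hr ambient incubation with T3-loaded human TRb LBD.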
TR SRC2 fluor cs = Total Fluorescence Counterscreen for Inhibitors of the Interaction of Thyroid Hormone Receptor and Steroid Receptor Coregulator 2; TRb/SRC2 Texas Red total fluorescence interference; Potency, µM (series often up to 106 µM), for the others: at the highest dose fluorescence change, negative = quenching; 0.29% of 280,000 active; active = well fitted curve in either direction with a large enough effect; inconclusive = small, poorly fitted or top-dose-only effect
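Human TRβ ligand-binding domain (0.6 uM) and Texas Red SRC2 peptide (20 nM) in Tris buffer with 1 uM T3 and 5% DMSO were incubated with pinned compound for 5 hr at ambient temperature. Total fluorescence was computed as S + 2P (555/632 nm).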
Tau fluor cs = Counterscreen qHTS for Inhibitors of Tau Fibril Formation, Fluorescence Polarization. tau K18 P301L Alexa594 fluorescence, heparin fibrillization. Potency, µM (highest dose often 57.7 µM), for inactives: at the highest dose activity change, negative = decrease. AID 1463, 2008. 0.93% of 280,000 active; note: nearly all actives have a fitted effect of over 55% in size
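Human tau K18 P301L (15 uM unlabeled, 0.24 uM Alexa 594-labeled) in 100 mM sodium acetate pH 7 with 20 uM heparin, 6 hr at 37 C. ThT 30 uM added, 1 hr ambient; Alexa 594 FP and total fluorescence read at 555/632 nm.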
Tau fibril ThT = qHTS for Inhibitors of Tau Fibril Formation, Thioflavin T Binding | Potency, µM (top dose mostly 57.4 µM), for inactives: top-dose activity, negative = inhibition, hits mostly inhibitors | recombinant tau K18 P301L (four-repeat tau fragment), heparin-induced fibrillization, ThT fluorescence | 2.1% of 270,000 active | Microtubule-associated protein tau (Homo sapiens), P10636; note: nearly all actives have a fitted effect of over 55% in size
Target sequence (P10636 561-689 P618L limits assumed): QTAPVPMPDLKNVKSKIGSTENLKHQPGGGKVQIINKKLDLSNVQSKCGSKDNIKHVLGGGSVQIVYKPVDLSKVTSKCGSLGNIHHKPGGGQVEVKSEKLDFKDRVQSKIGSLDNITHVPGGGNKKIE
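K18 P301L tau (15 uM + 0.24 uM Alexa 594-tagged), heparin 20 uM, NaOAc pH 7, 6 h 37 C; ThT 30 uM, 1 h RT, ex 450/em 510 nm.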
Tau FP inhib = qHTS for Inhibitors of Tau Fibril Formation, Fluorescence Polarization. K18 P301L tau heparin fibrillization, Alexa594 FP, 6 h. Potency, µM (doses to about 57.7 µM), for inactives: at the highest dose activity, negative = inhibition, hits mostly inhibitors. 0.39% of 280,000 active. AID 1468, 2008; note: nearly all actives have a fitted effect of over 55% in size
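Read-out: fluorescence polarization of Alexa 594-labeled tau (0.24 uM), 555 nm excitation, 632 nm emission. Mixtures held 15 uM unlabeled K18 P301L, compound and 20 uM heparin, pH 7 acetate buffer, incubated 6 hr at 37 C.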
* = called active by the depositor; ? = inconclusive; . = no result given; ! = a repeat was not active; [ ] = remark or other dose. Unless noted, calls come from the whole dose curve; as a rule, active = well fitted curve in the direction sought with a large enough effect; inconclusive = small, poorly fitted or top-dose-only effect, or another doubt; inactive = no such curve, though single readings can be large; an effect the other way counts as inactive or inconclusive. Unless noted, % is set by controls: 0 for no effect and ±100 for the full control effect; potency is the fitted concentration of half-maximal effect.

SMILES | TRb-SRC2 inh | TR SRC2 fluor cs | Tau fluor cs | Tau fibril ThT | Tau FP inhib
Cc1cc(C)cc(NS(=O)(=O)c2ccc3[nH]cc(C(=O)NCCc4ccccc4)c(=O)c3c2)c1 | 5% | 0% | ? | 2% | ?
CCn1cc(S(=O)(=O)c2ccccc2)c(=O)c2cc(F)c(N3CCN(c4ccccc4)CC3)cc21 | ? | 56µM*[quencher] | 1% | 8% | -5%
CCc1ccc(NC(=O)N(Cc2c[nH]c3ccccc23)C2CCCCCC2)cc1 | 0% | -1% | -13% | -1% | -13%
CC1CCCN(S(=O)(=O)c2ccc(C(=O)Nc3ccccc3-c3nc4ccccc4[nH]3)cc2)C1 (configuration not stated) | -1% | 1% | ? | 6% | ?
CN1CCc2c(sc3c2C(=O)NC(c2ccc(OC(=O)c4ccc(C(C)(C)C)cc4)cc2)N3)C1 (configuration not stated) | -3% | 13% | -19% | ? | -9%
CC(=O)Nc1ccc(Nc2nc(-c3ccccc3)nc3ccccc23)cc1 | 1% | 1% | 14µM*[quencher] | ? | -3%
CN1C2CCC1/C(=C\c1ccccc1)C(=O)/C2=C\c1ccccc1 | 7% | -3% | -25% | 16µM* | ?
COc1ccc(Cl)cc1NC(=O)C(C)n1c(=O)cc(C(F)(F)F)c2c(C)nn(C)c21 (configuration not stated) | -12% | ? | -8% | -6% | 12%
COc1ccc(CNC(=O)CN2C(=O)c3cccnc3Oc3ccc(C)cc32)cc1 | -22% | 20µM*[quencher] | 1% | 2% | -7%
Cc1ccc(NC(=O)C(OC(=O)c2ccccc2Cl)c2ccccc2)cc1Cl (configuration not stated) | 0% | -1% | ? | 1% | ?
CCOc1ccc(Nc2nc3c(S(=O)(=O)c4ccc(CC)cc4)nnn3c3ccc(Cl)cc23)cc1 | 1% | -12% | -9% | 1% | ?
C/C(=N\NC(=O)c1ccc([N+](=O)[O-])cc1)c1c(O)cc(C)oc1=O | -5% | -5% | -15% | 4.5µM* | 9%
COc1cc(NC(=O)c2ccco2)c(OC)cc1NC(=O)Nc1ccc(Cl)cc1 | 3% | -5% | 8.9µM*[quencher] | ? | 12%
CCOc1ccccc1CNC(=O)C1CCN(C(=O)N2CCOc3ccc(Cl)cc32)CC1 | 1% | -34% | ? | 32µM* | ?
O=C(O)c1ccc2c(c1)C(=O)N([C@]1(C(=O)O)CC1c1ccccc1)C2=O (some centres not stated) | -4% | -2% | . | . | .
Cc1ccc(-c2[nH]nc(N)c2N=Nc2ccccc2C)cc1 | -2% | 0% | 11µM*[quencher] | 16µM* | -5%
O=c1c(N2CCN(c3ccc(F)cc3)CC2)csc2ccc(F)cc12 | 7% | 1% | ? | 5µM* | ?
COc1ccc(Cl)cc1Nc1nc(-c2sc(NC(=O)C(C)(C)C)nc2C)cs1 | -11% | -2% | ? | ? | ?
COc1cccc2c(=S)c(CCC(C)=O)c(C)[nH]c12 | -17%[53 µM] | 2.8µM*[quencher] | 3% | 8% | 3%
COc1ccc(-c2cc(-c3c(O)c(OC)c4occc4c3OC)[nH]n2)cc1 | 10% | -11% | 13µM*[quencher] | 11µM* | 14%
COc1ccc(Nc2nc(Nc3ccc(OC)cc3)nc(SC3=NCCS3)n2)cc1 | 1% | -2% | 14µM*[quencher] | ? | 14%
O=C(CCS(=O)(=O)c1cc(Br)cc2c1N(C(=O)C1CC1)CC2)NCc1ccccc1Cl | 0% | -1% | -10% | -12% | 5%
O=c1[nH]c2ccc(Br)cc2c(-c2ccccc2)c1N1CCOCC1 | 10% | -3% | -15% | -15% | -4%
N#C/C(=N\Nc1cccc(C(F)(F)F)c1)C(=O)c1ccsc1 | 6% | -17% | ? | 14µM* | 15%
CCc1nn(CC(=O)NC2CC2)c(=O)c2cc3c(OC)cccc3n12 | 14% | -1% | -4% | -6% | -4%

Source: PubChem
